Screening results from PubChem.
Hits are enriched below; roughly 3.2% of the tested compounds scored in any of these assays.
bovine MsrA act = bovine MsrA enzyme activators, primary screen, biochemical, absorbance, HTS. Methionine sulfoxide reductase A (Bos taurus). purified bovine MsrA, absorbance read-out. activation, % at 10.6 µM. 0.3% of 360,000 active. AID 602163, 2012; in the data active = activation above about 7.5%;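 note: 0% = vehicle and 100% = reference activator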
MsrA inh = bovine MsrA enzyme inhibitors, primary screen, biochemical, absorbance, HTS; Methionine sulfoxide reductase A (Bos taurus); purified bovine MsrA, absorbance read-out; inhibition, % at 15.5 µM; 0.75% of 360,000 active; AID 651718, 2012;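 note: 0% = vehicle wells with enzyme and 100% = reference inhibitor wells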
rCAG binder = binders of r(CAG) RNA repeats, primary screen, biochemical, fluorescence. r(CAG) RNA repeat, TO-PRO-1 dye displacement fluorescence. inhibition, % at 3 µM. 1.3% of 370,000 active. AID 651821, 2012;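 active = inhibition above the plate cutoff, the mean of all test compounds on that plate plus 3 SD, cut at about 35% in these data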;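 note: 0% = DMSO alone and 100% = 100 µM mitoxantrone as full dye displacement; higher means more dye released from RNA so lower well fluorescence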
PG9 Ab binder = binders of HIV-1 gp120 antibody PG9, primary screen, biochemical, TR-FRET; TR-FRET gp120-PG9 antibody binding; inhibition, % at 6.7 µM; 0.43% of 360,000 active; in the data active = inhibition above about 8.5%
HGIII-sPLA2 inh = human group III sPLA2 inhibitors, primary screen, biochemical, QFRET, BODIPY PC-A2 liposome substrate | Group 3 secretory phospholipase A2 (Homo sapiens), Q9NZ20 | AID 743126, 2013 | 0.56% of 370,000 active | QFRET BODIPY PC-A2 liposome hydrolysis, fluorescence | inhibition, % at 12.2 µM;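 active = inhibition above mean plus 3 SD of compounds lying within the high and low control bounds, cut at about 19% in these data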;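 note: 0% = median of test compound wells and 100% = no enzyme DMSO wells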
Target sequence (Q9NZ20 whole entry, looked up): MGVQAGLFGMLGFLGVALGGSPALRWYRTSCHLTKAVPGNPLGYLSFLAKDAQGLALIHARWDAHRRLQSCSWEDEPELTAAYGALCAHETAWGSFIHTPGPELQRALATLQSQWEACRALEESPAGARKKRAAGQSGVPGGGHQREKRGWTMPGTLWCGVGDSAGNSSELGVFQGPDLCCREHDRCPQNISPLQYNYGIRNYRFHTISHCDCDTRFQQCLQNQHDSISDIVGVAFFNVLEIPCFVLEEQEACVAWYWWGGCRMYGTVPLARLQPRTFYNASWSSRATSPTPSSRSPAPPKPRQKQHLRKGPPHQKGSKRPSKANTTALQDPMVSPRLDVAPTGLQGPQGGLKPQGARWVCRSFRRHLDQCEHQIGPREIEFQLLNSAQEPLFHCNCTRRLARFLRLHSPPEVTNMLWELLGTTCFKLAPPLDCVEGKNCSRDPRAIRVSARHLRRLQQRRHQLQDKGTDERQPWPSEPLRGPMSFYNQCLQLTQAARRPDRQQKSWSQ
MsrA conf = bovine MsrA inhibitors, retest, confirmation, biochemical, absorbance, HTS; shares compounds with MsrA inh; 41% of 2,300 active; inhibition, % at 15.5 µM; purified bovine MsrA, absorbance read-out;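 note: coupled to thioredoxin reductase with NADPH and selenocystamine and DMSO as substrate; 0% = vehicle only and 100% = full effect of reference inhibitor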
rCAG bind conf = small molecules binding CAG repeat RNA – biochemical, fluorescence, confirmation | AID 652065, 2013 | r(CAG) RNA repeat, TO-PRO-1 dye displacement fluorescence | shares compounds with rCAG binder | inhibition, % at 3 µM | 70% of 4,300 active;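 active = inhibition above a per-plate cutoff, the mean inhibition of sample wells plus 3 SD, cut at about 35% in these data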;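 note: loss of TO-PRO-1 fluorescence as compound displaces dye from 1x1 AA loop RNA; 0% = DMSO only wells and 100% = 100 µM mitoxantrone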
DNA CAG counter = displacement of TO-PRO-1 from CAG DNA duplex, counter-screen for rCAG RNA repeat binder project, biochemical, fluorescence, TO-PRO-1 dye, d(CAG) DNA oligo; shares compounds with rCAG binder; d(CAG) DNA oligo TO-PRO-1 dye displacement; inhibition, % at 3 µM; 94% of 4,300 active; AID 652068, 2013;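 active = inhibition above its plate's cutoff, the mean test-well inhibition plus 3 SD, cut at about 4.8% in these data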;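 note: 0% = DNA dye mix with DMSO and 100% = 100 µM mitoxantrone; hits displace the dye from DNA and so lower well fluorescence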
Active calls of the source: *; · = no result given. Cut-off read from the data, not from the text of the source, unless noted: active = inhibition above about 4.5%; inactive = the rest.

SMILES	bovine MsrA act	MsrA inh	rCAG binder	PG9 Ab binder	HGIII-sPLA2 inh	MsrA conf	rCAG bind conf	DNA CAG counter
O=C(Nc1cccc(C(=O)O)c1)/C(=C\c1ccc2c(c1)OCO2)NC(=O)c1ccc(Br)cc1	-18.8	6.1*	42.7*	-0.8	-8.0	1.9	22.9	6.9*
COc1cc(/C=C2\C(=N)N3N=C(S(C)(=O)=O)SC3=NC2=O)ccc1OC(=O)c1cccs1	-4.8	2.3	51.9*	-0.8	-0.3	·	85.6*	63.1*
CS(=O)(=O)c1ccc(-c2nnc(NC(=O)c3ccc(S(=O)(=O)N4CCCC4)cc3)o2)cc1	-2.1	5.1*	35.8*	-1.0	-3.6	4.5	15.8	4.7*
CN(CCOC(=O)c1cccs1)C1CN(Cc2cn(Cc3ccccc3Cl)nn2)S(=O)(=O)C1 (centres undefined)	·	·	2.3	·	13.0	·	·	·
Cc1c(CCC(=O)NCC(=O)NCC(=O)O)c(=O)oc2cc3oc4c(c3cc12)CCCC4	-2.2	1.7	13.9	2.4	-1.8	·	·	·
COC(=O)CNC(=O)COC(=O)/C=C/c1cccs1	-5.0	2.5	-1.8	-1.2	3.9	·	·	·
Cn1c(=O)c2c(n(C)c1=O)n(C)c(=O)n2C	-3.5	0.1	-0.2	-1.0	0.0	·	·	·
NS(=O)(=O)c1ccc(N/N=C/c2cn(-c3ccccc3)nc2-c2cccs2)cc1	-3.8	7.0*	35.6*	-1.7	4.1	2.1	24.6	14.8*
O=C(NC1CC1)c1sc2ccccc2c1Cl	-0.3	0.1	-0.2	1.7	10.8	·	·	·
CCOc1cc(/C=C(/C#N)c2ccc(F)cc2)ccc1OCc1ccc(C(=O)O)o1	-10.0	6.7*	69.4*	-1.9	-37.5	4.5	68.2*	28.6*
O=C(O)CC1S/C(=N/N=C/c2ccc(-c3ccc(Cl)c([N+](=O)[O-])c3)o2)NC1=O (centres undefined)	-5.2	5.4*	35.1*	-2.5	-4.6	4.5	18.6	8.0*
CCC[C@@H](/C=C/C(=O)OC(C)(C)C)Sc1ccc(C(C)(C)C)cc1	·	·	1.0	·	18.7	·	·	·
Cc1sc(=NC(=O)c2ccco2)n(C)c1-c1ccccc1	-7.4	4.5	-2.3	-0.9	-3.4	·	·	·
Cc1nc2ccc(NC(=O)c3cc([N+](=O)[O-])cc([N+](=O)[O-])c3Cl)cc2s1	2.0	5.5*	94.5*	0.3	-8.7	2.1	55.2*	21.9*
COc1ccc2nc(NC(=O)c3ccc(NS(=O)(=O)c4cccs4)cc3)sc2c1	-10.6	3.3	64.8*	-0.2	-43.4	·	66.4*	29.1*
O=C(Nc1ccc(C(=O)O)cc1)/C(=C\C=C\c1ccccc1)NC(=O)c1cccc(Br)c1	-4.1	5.2*	78.0*	-2.8	-24.1	4.6*	80.0*	51.5*
CCCC1CCC2(CCCN2CCOC(=S)NCc2cccc(C)c2)CC1 (centres undefined)	·	·	·	·	-5.0	·	·	·
Cc1cc(NS(=O)(=O)c2ccc(Nc3nc(-c4ccc(C)c(C)c4)cs3)cc2)no1	-5.0	0.7	88.1*	-0.2	-119.2	·	84.0*	54.5*
O=C(/C=C/c1ccco1)NC(=S)Nc1ccccc1	-4.0	3.7	11.7	0.3	9.7	·	·	·
O=C(O)c1ccc(Nc2nc(-c3ccccc3)nc3ccccc23)cc1	-3.6	6.0*	36.6*	0.5	-27.7	3.4	22.8	5.5*
O=c1c(-c2cccs2)nc2ccccc2n1C(c1ccccn1)c1nc2ccccc2[nH]1 (centres undefined)	·	2.2	17.4	-0.9	5.9	·	·	·
CCN(CC)C(=O)CSc1nc(-c2cccs2)cc(-c2cccs2)c1C#N	-2.1	2.4	5.2	1.1	-0.1	·	·	·
O=C1CS/C(=N/N=C/c2ccc(OS(=O)(=O)c3ccccc3)cc2)N1	-2.0	3.0	39.9*	0.3	-7.2	·	37.8*	9.7*
CN1c2ccccc2C(O)=C(C(=S)Nc2ccc(F)c(Cl)c2)S1(=O)=O	-9.2	4.9*	81.5*	-1.3	-9.4	4.3	71.8*	32.2*
O=[N+]([O-])c1ccc(N2CCCC2)cc1NC(c1ccccc1)c1ccccc1	-3.4	0.4	0.6	1.4	8.3	·	·	·
SMILES	bovine MsrA act	MsrA inh	rCAG binder	PG9 Ab binder	HGIII-sPLA2 inh	MsrA conf	rCAG bind conf	DNA CAG counter
O=S1(=O)c2ccc(N3CCC[C@@H]3CO)cc2O[C@H]2CCN1C2	·	·	3.7	·	6.2	·	·	·
CCOC(=O)CC(=O)CSc1nc2c(sc(=S)n2-c2ccccc2)c(=O)[nH]1	-4.9	6.0*	41.4*	-0.9	-22.1	2.5	21.4	5.8*
COc1ccc(/C=C/C(=O)Nc2c(C(=O)O)[nH]c3ccccc23)cc1OC	-8.2	5.6*	38.1*	-3.8	-27.0	3.1	25.7	7.0*
CS/C(Nc1cc(Cl)ccc1Cl)=C(/C#N)C(=O)c1ccco1	-5.3	5.0*	47.4*	0.7	-29.4	2.6	32.8	5.7*
O=C(O)c1cccc(N/N=C/c2cn(-c3ccccc3)nc2-c2cccs2)c1	-3.0	13.1*	48.1*	-1.9	-16.0	7.3*	75.9*	36.7*
COc1cc(C(=O)N/C(=C\c2cn(C)c3ccccc23)C(=O)N2CCN(C)CC2)cc(OC)c1OC	-4.5	2.6	-5.9	-3.0	-9.7	·	·	·
O=C(Nc1ccc(C(=O)O)cc1)/C(=C\C=C\c1ccccc1)NC(=O)c1ccccc1Br	-11.9	8.7*	53.7*	-14.6	1.2	6.4*	35.4*	11.5*
CC(/C=C/c1ccco1)=N\NC(=O)c1cccnc1	-8.8	-0.6	10.8	0.3	-3.2	·	·	·
Cc1sc(NC(=O)C2CCCO2)c(C(N)=O)c1C (centres undefined)	-10.5	2.7	41.7*	-1.2	1.4	·	12.3	3.0
O=C(OCCCN1CCC2(CCCCC2)C1=O)c1ccccc1	·	·	-0.5	·	9.2	·	·	·
